Source: PubChem BioAssay
A selection: hits, their analogues and other compounds. The true share with any hit is near 4%.
ADAM17 inh = ADAM17 inhibition, QFRET primary screen; P78536; recombinant ADAM17, EDANS/DABCYL FRET peptide cleavage; inhibition, % at 6.95 µM; actives 0.83% (n = 370,000);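 active means inhibition above the mean of compounds lying between control limits plus 3 SD, set per campaign, cut at about 8.5% in these data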;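 further: 0% = DMSO-only wells as the low control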
aDG glyco act = increases alpha dystroglycan glycosylation; activation, % at 10 µM; actives 0.22% (n = 360,000); Pro5-aDG cells, alpha-DG glycosylation AlphaScreen (IIH6); 0% Pro5, 100% B10-LARGE cell signal; AID 624168;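 active means activation of at least 8% versus controls, or a plate z-score of at least 8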;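 further: Pro5 are CHO cells carrying HIG-tagged alpha-DG that lacks glycosylation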
FAS TE block = inhibitors of human fatty acid synthase thioesterase domain | recombinant FAS-TE, OMFH fluorogenic substrate, fluorescence endpoint | inhibition, % at 15 µM | actives 0.67% (n = 360,000);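 active means compounds whose normalised, plate-corrected inhibition of enzyme fluorescence in the single-dose primary screen is 50% or more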;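 further: 0% = DMSO with enzyme and 100% = substrate without enzyme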
Target sequence (P49327 whole entry, looked up, the tested form may be a part): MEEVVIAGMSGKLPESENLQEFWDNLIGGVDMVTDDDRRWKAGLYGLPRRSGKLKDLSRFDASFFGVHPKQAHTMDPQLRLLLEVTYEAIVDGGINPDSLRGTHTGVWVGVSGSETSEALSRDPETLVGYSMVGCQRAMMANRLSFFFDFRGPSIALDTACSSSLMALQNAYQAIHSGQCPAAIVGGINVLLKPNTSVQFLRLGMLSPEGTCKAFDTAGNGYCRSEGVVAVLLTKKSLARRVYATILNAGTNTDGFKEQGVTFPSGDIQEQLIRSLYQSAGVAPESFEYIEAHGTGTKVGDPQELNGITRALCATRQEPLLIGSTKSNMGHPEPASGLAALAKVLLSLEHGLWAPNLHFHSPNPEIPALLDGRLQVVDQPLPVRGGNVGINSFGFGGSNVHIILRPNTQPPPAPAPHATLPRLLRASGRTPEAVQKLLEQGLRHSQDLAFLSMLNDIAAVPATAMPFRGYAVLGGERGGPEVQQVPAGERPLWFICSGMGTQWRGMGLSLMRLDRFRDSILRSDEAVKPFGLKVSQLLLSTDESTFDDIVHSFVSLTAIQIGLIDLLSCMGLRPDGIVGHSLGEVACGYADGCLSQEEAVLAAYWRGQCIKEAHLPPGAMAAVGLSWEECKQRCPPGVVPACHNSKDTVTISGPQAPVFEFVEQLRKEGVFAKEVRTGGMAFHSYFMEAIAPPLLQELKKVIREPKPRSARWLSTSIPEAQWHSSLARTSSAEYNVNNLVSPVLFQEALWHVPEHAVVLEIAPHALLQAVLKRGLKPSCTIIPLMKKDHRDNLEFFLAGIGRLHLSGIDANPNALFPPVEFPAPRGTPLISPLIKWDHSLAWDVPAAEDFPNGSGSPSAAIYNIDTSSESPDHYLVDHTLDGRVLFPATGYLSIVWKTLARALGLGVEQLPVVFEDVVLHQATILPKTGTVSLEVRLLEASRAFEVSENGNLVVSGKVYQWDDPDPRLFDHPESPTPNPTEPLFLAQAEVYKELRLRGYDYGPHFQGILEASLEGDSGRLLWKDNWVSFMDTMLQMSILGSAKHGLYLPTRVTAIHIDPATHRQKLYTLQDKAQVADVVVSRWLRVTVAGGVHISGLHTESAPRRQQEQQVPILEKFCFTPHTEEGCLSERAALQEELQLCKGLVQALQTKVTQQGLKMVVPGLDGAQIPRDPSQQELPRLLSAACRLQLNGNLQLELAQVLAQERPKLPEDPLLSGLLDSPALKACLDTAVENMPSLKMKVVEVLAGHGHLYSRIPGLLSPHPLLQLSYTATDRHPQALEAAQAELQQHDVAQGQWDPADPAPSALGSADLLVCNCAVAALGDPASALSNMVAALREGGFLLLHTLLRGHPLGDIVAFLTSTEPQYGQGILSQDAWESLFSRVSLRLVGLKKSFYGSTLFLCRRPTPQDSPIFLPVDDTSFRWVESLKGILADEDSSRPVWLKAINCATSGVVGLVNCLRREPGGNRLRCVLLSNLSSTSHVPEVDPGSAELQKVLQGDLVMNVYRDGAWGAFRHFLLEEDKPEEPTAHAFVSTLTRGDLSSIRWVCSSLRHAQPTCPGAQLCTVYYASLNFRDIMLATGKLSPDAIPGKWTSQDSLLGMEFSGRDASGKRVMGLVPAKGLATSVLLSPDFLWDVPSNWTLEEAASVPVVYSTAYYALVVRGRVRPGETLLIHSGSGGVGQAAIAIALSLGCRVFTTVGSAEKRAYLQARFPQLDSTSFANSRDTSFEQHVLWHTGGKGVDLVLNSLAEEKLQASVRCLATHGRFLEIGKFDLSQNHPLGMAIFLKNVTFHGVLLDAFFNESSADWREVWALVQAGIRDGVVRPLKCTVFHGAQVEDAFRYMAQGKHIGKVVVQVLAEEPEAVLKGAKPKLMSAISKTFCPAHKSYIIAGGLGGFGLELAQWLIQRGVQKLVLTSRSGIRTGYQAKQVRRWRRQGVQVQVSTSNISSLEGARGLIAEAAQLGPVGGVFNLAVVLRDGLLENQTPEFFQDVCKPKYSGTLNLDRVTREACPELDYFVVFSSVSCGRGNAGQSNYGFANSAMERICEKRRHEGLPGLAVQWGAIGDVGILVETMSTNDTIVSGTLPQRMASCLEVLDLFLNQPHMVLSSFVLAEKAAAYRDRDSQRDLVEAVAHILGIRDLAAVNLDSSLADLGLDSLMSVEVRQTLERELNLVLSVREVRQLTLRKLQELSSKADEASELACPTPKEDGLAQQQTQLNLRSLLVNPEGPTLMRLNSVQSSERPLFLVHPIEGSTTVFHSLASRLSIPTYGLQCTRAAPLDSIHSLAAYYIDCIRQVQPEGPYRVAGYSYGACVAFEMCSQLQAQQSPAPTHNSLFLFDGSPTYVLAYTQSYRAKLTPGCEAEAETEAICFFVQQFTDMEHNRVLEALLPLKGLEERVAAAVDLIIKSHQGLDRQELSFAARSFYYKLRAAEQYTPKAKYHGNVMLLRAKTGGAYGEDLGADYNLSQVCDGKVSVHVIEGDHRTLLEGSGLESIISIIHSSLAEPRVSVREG
ADAM10 inh = ADAM10 inhibition, QFRET primary screen; actives 0.62% (n = 370,000); O14672; recombinant ADAM10, EDANS/DABCYL FRET peptide cleavage, 3 h; inhibition, % at 7 µM; AID 720582;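 active means inhibition above a per-campaign cutoff equal to the mean of compounds falling between control-based bounds plus 3 SD, cut at about 20% in these data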;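 further: 0% = DMSO wells while the 100% control is not disclosed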
NR3A LBD binder = modulators (binders) of human NR3A ligand-binding domain; NR3A LBD differential scanning fluorimetry, Tm shift; 0% = protein alone, 100% = glycine-bound protein; Tm shift relative to glycine control, % at 25 µM; actives 2.5% (n = 340,000);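 active means melting temperature shift of at least 10% of the positive control shift, at one fixed dose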
* marks the source's active call; other numbers are inactive results; x = not tested or not shown.

SMILES	ADAM17 inh	aDG glyco act	FAS TE block	ADAM10 inh	NR3A LBD binder
COC(=O)C1=C(C)N(c2cc(Cl)cc(Cl)c2)C(=O)C1	6	0	0	-2	0
COc1cc2ccccc2cc1C(=O)N(CCN(C)C)c1nc2c(C)cccc2s1	3	3	13	8	1
S=C(NCCCc1ccccc1)Nc1ccccc1	0	0	-1	-1	-9
COc1cc(/C=N/NC(=O)c2c(C)nnn2-c2nonc2N)ccc1O	-3	0	-7	6	14*
CC1=NN(c2ccc(Cl)cc2)C(=O)C1C(c1cccc(O)c1)c1c(C)[nH]n(-c2ccc(Cl)cc2)c1=O (configuration not stated)	x	0	33	x	15*
COc1cc(/C=C/C(=O)O)ccc1OCc1ccccc1C#N	-8	0	-8	-6	-3
O=c1ccc(/C=C/c2ccccc2)nn1Cc1ccc(F)cc1	-32	0	37	-101	-6
Cc1cccc(C(C)C)c1NC(=O)COC(=O)c1cccc(S(=O)(=O)N2CCc3ccccc3C2)c1	-1	0	-5	-1	22*
Cc1sc2ncn(CC(=O)Nc3ccccc3F)c(=O)c2c1-c1ccccc1	-4	0	14	5	-1
CC1CCN(C(=O)COC(=O)c2n[nH]c(=O)c3ccccc23)CC1	-3	0	-4	-2	2
CCOc1ccc(C(NC(=O)/C=C/c2ccco2)c2ccc(OC)c(OC)c2)cc1 (configuration not stated)	4	1	-5	2	10*
Cc1ccc(C)c(CN2C(=O)c3ccccc3S(=O)(=O)c3ccc(C(=O)N4CCN(C)CC4)cc32)c1	-2	0	2	5	-1
Cc1ccc(N(C)C(=O)c2cnn(-c3ccccc3)c2C)c(C)c1	-4	0	-2	-4	-4
CC(=O)Nc1ccccc1C(=O)C(=O)Nc1ccc(Cl)cc1	-2	0	-1	7	2
O=C(Nc1cc(Sc2ccccn2)cc([N+](=O)[O-])c1)c1ccc([N+](=O)[O-])cc1	0	0	30	5	-4
O=C(COC(=O)c1cc(S(=O)(=O)N2CCOCC2)ccc1Cl)Nc1ccc(Cl)cn1	-1	0	3	-18	x
CCCCCC(=O)N1C[C@H](O)[C@@H](n2cc(-c3ccc(F)cc3)nn2)C[C@@H]1c1ccc(Cl)cc1	2	0	16	6	x
O=C(CCc1ccc(Oc2cc([N+](=O)[O-])cc([N+](=O)[O-])c2)cc1)Nc1cccc(Cl)c1	5	2	40	9	11*
CC(=O)N(c1ccccc1C)C1CCCC1	3	0	-7	-4	-8
CC(=O)c1ccc(NC(=O)NC2CCCCN(Cc3ccc(Cl)cc3)C2=O)cc1 (configuration not stated)	0	x	x	6	x
O=C(CSc1nc2ccc(NC(=O)CSc3nnnn3Cc3ccccc3)cc2s1)Nc1ccccc1	-2	0	1	2	17*
O=C1N(c2ccccc2)C2CS(=O)(=O)CC2N1c1ccc(Cl)c(Cl)c1 (configuration not stated)	-1	0	18	1	30*
O=C(NCc1ccc2c(c1)OCO2)c1cc(-c2cc(Cl)ccc2O)n[nH]1	-1	0	1	2	11*
COc1ccc(OC)c(NC(=O)c2cc(-c3cc(Cl)ccc3O)n[nH]2)c1	-25	0	-5	-71	33*
O=C(CSc1nnc(CNC(=O)c2ccc(F)cc2)o1)NCc1ccc(F)cc1	-1	0	-3	-3	-4
SMILES	ADAM17 inh	aDG glyco act	FAS TE block	ADAM10 inh	NR3A LBD binder
O=C(Nc1ccc(Cl)cc1)N1CCN(c2ccc3nnc(-c4ccc(F)cc4)n3n2)CC1	0	1	27	4	27*
COc1cc(OC)cc(-c2c(Sc3ccccc3)c3cc(-c4ccc(OC)c(OC)c4)ccc3n2C)c1	-7	-1	27	-54	x
CCNC(=O)CCc1nc(-c2ccc(C(C)C)cc2)no1	-4	x	x	-5	x
COc1ccc(OC)c(NC(=O)c2c(NC(=O)CNCc3ccco3)sc3c2CCC3)c1	-2	0	13	-5	0
O=C(Nc1cccc(C(F)(F)F)c1)C1Cc2c(-c3ccco3)ccnc2O1 (configuration not stated)	5	0	24	3	x
O=[N+]([O-])c1cccc(S(=O)(=O)Nc2ccc(-c3ccc(N4CCCC4)nn3)cc2)c1	0	0	33	-6	31*
COc1ccc(Cl)cc1-c1cc(C(=O)Nc2ccc(F)cc2)[nH]n1	3	0	2	-9	x
CC(=O)C(C(C)=O)c1c(Cl)c(O)c(O)c2c(C(=O)c3ccccc3)coc12	15*	2	-148	32*	-15
Cc1ccc(SCC(=O)NN=C2CCN(C)CC2)cc1	-1	0	-3	0	-3
Cc1cc(N/N=C/c2ccc(F)cc2)nc(NCc2ccccc2)n1	-1	0	11	5	35*
COc1cccc(-c2cc(C(=O)Nc3ccc(N(C)C(C)=O)cc3)c3cc(Br)ccc3n2)c1	8	0	44	20*	0
CCOCCn1ccc2c(OCC(=O)Nc3cc(OC)ccc3OC)cccc2c1=O	-1	0	4	-7	11*
CCOc1ccccc1N1CC(C(=O)Nc2ccccc2N2CCCC2)CC1=O (configuration not stated)	-1	0	-2	-1	-4
N#Cc1cccc(NC(=O)c2ccc(S(=O)(=O)N3CCOCC3)cc2)c1	-4	0	1	-17	16*
CN=C1S/C(=C/c2cn(CC(=O)OC)c3ccccc23)C(=O)N1C	-1	0	4	-3	12*
CCC(=O)N1CCN(c2ccccc2NC(=O)c2ccc(-c3cccc([N+](=O)[O-])c3)o2)CC1	-2	-1	51*	-11	-6
CCCCCCC1CC(=O)NC(=O)N1 (configuration not stated)	-1	0	-4	-4	14*
Cc1[nH]c2ccccc2c1CCCO	-16	x	x	-30	1
CC(=O)Nc1ccc(-c2csc(Nc3ccccn3)n2)cc1	1	0	4	12	30*
O=C(Cn1nnc2ccccc2c1=O)NCCc1ccccc1	5	0	-8	1	18*
Nc1nonc1-n1nnc(C(=O)N/N=C/c2cccnc2)c1CSc1ccccc1	0	0	3	4	19*
O=C(/C=C/c1ccco1)N1CCc2ccccc21	3	1	2	2	-2
O=C(N/N=C/c1ccc([N+](=O)[O-])cc1)c1ccc(COc2ccccc2-c2ccccc2)cc1	0	3	24	14	16*
COc1ccccc1CNC(=O)c1ccccc1OCc1ccc(F)cc1	3	2	32	4	23*
COC(=NC(C)C)NC(C)C	2	x	x	-10	4
CCN(CC)S(=O)(=O)c1ccc(N2CCOCC2)c(NC(=O)c2ccc(OC)c([N+](=O)[O-])c2)c1	-4	0	20	-2	0
CC(=O)NC1C(=O)N(CCN2CCOCC2)c2ccc(Br)cc21 (configuration not stated)	-2	0	0	-6	18*
